Test results published in PubChem BioAssay (EPA / NIEHS).
Inconclusive results are not listed. The source made the active and inactive calls. The calls were made as follows, unless noted: active = hit-call score of the fitted dose curve at least 0.9, where 1 is the maximum; inactive = score below 0.9.

Assays:
[1] = CCTE_Mundy_HCI_Cortical_NOG_NeuriteCount: CCTE's Neurite Outgrowth Assay in rat cortical cells for Neurite Count, Mundy Lab (AID 2284212);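 also: cells fixed about two days after chemical exposure began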
Summary of the method: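 Rat cortical primary cells; compound added 2 h post-plating, 1/10 dilution of working solution. Anti-betaIII-tubulin/AF488 ICC; ArrayScan neurite count vs DMSO.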

[2] = CCTE_Mundy_HCI_Cortical_NOG_NeuriteLength: CCTE's Neurite Outgrowth Assay in rat cortical cells for Neurite Length, Mundy Lab (AID 2284213);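 also: neurites imaged about 48 to 50 h after chemical exposure began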
Summary of the method: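 First, rat primary cortical cells were plated and, 2 h later, given test chemical as a 1/10 dilution. Finally, βIII-tubulin immunostaining enabled automated imaging of neurite length.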

[3] = CCTE_Mundy_HCI_Cortical_Synap_Neur_Matur_NeuriteLength: CCTE's Synaptogenesis and Neurite Maturation Assay in rat cortical cells for Neurite Length, Mundy Lab (AID 2284214)
Summary of the method: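 Neurite length quantified by automated high-content imaging of MAP2, synaptophysin and Hoechst staining. Rat cortical cells received chemical from DIV 7 to DIV 12 […], glial growth arrested by AraC at DIV 5; DMSO baseline.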

[4] = CCTE_Mundy_HCI_Cortical_Synap_Neur_Matur_NeuriteSpotCountPerNeuron: CCTE's Synaptogenesis and Neurite Maturation Assay in rat cortical cells for Neurite Spot Count per Neuron Count, Mundy Lab (AID 2284215)
Summary of the method: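 Developing rat cortical neurons, with glia suppressed by AraC, are exposed to chemicals from DIV 7 to DIV 12. Automated fluorescence imaging of MAP2-labelled neurites and synaptophysin puncta yields a count per neuron, normalised against DMSO wells.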

[5] = CCTE_Mundy_HCI_Cortical_Synap_Neur_Matur_SynapseCount: CCTE's Synaptogenesis and Neurite Maturation Assay in rat cortical cells for Synapse Count, Mundy Lab (AID 2284218)
Summary of the method: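 High-content imaging of synaptophysin puncta per MAP2-positive neuron (Hoechst nuclei) in rat cortical cells exposed DIV 7–12 after glial arrest with AraC at DIV 5; decrease relative to DMSO scored.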

[6] = CCTE_Mundy_HCI_Cortical_Synap_Neur_Matur_NeuriteCount: CCTE's Synaptogenesis and Neurite Maturation Assay in rat cortical cells for Neurite Count, Mundy Lab (AID 2284222)
Summary of the method: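 In this multiplexed morphology readout, rat primary cortical neurons are fixed at DIV 12 following dosing at DIV 7 and stained for MAP2, synaptophysin and nuclei. High-content image analysis yields neurite count.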

[7] = CCTE_Mundy_HCI_Cortical_Synap_Neur_Matur_CellBodySpotCount: CCTE's Synaptogenesis and Neurite Maturation Assay in rat cortical cells for Cell Body Spot Count, Mundy Lab (AID 2284223)
Summary of the method: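 Chemicals were applied to AraC-treated rat primary cortical cells at DIV 7 and measured at DIV 12. Fixed cells were labelled for MAP2, synaptophysin and nuclei, and high-content imaging gave cell body synaptophysin spot counts per neuron relative to DMSO.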

[8] = CCTE_Mundy_HCI_hNP1_Pro_ResponderAvgInten: CCTE's Proliferation Assay in human neuroprogenitor cells, Mundy Lab (AID 2284224; active = hit-call score of the fitted dose curve at least 0.9, where 1 is the maximum;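 also: human neural progenitor cells hNP1 derived from WA09 embryonic stem cells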)
Summary of the method: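 Proliferation read as average intensity of BrdU-positive cells, imaged at 26.25 h post-dosing: chemical exposure started after 40–44 h culture, BrdU during final 4 h, paraformaldehyde fixation. Positive-direction fit relative to DMSO.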

[9] = UKN2_HCS_IMR90_cell_viability: Viability Assessment in the University of Konstanz (UKN) Leist Lab Neural Crest Cell Migration Assay in human induced IMR90 Pluripotent Stem Cells (UKN2) (AID 2284233);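 also: cells exposed to compound for 24 h after a 24 h migration phase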
Summary of the method: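 Viability read as calcein-AM fluorescence by high-content imaging, Hoechst co-stain, 30 min. Human iPSC (IMR90) neural crest cells had migrated 24 h into stopper-defined gaps before 24 h chemical exposure. Fitted bidirectionally relative to DMSO.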

[10] = CCTE_Mundy_HCI_Cortical_NOG_NeuronCount: CCTE's Neurite Outgrowth Assay in rat cortical cells for Neuron Count, Mundy Lab (AID 2284236; active = hit-call score of the fitted dose curve at least 0.9, where 1 is the maximum;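 also: neurons counted by imaging betaIII-tubulin and Hoechst stained cortical cells; cells exposed to compound for about 48 hours before fixation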)
Summary of the method: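 Read-out: neuron number by high-content imaging of betaIII-tubulin (Alexa Fluor-488) and Hoechst-labelled rat primary cortical cells.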

[11] = CCTE_Mundy_HCI_Cortical_NOG_BPCount: CCTE's Neurite Outgrowth Assay in rat cortical cells for Branch Point Count, Mundy Lab (AID 2284237);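 also: branch points counted about two days after chemical exposure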
Summary of the method: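 Measured 50.33 h after dosing, this morphology endpoint uses rat primary cortical cultures labelled for betaIII-tubulin. Branch points are quantified by high-content imaging, with DMSO as negative control and baseline.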

[12] = CCTE_Mundy_HCI_hNP1_Casp3_7: CCTE's Caspase-Glo 3/7 Assay in human neuroprogenitor cells for Apoptosis, Mundy Lab (AID 2284240)
Summary of the method: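 Luminescent caspase-3/7 readout, 26.5 h post-dose, in human neural progenitor cells from WA09 embryonic stem cells. Cells grew 40–44 h at 37 °C, 5% CO2 before chemical addition. Activity analysed as signal increase over DMSO baseline.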

[13] = CCTE_Mundy_HCI_hNP1_CellTiter: CCTE's Cell Titer-Glo 2 Assay in human neuroprogenitor cells for Viability, Mundy Lab (AID 2284241; active = hit-call score of the fitted dose curve at least 0.9, where 1 is the maximum;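 also: a hit is a drop in ATP luminescence versus DMSO meaning reduced viability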)
Summary of the method: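 Viability read as luminescent ATP content (CellTiter-Glo, 30 min room temperature) twenty-four hours after dosing, relative to DMSO. Cells: WA09-derived hNP1 neuroprogenitors on poly-L-ornithine/laminin, plated 40 to 44 hours before chemical.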

[14] = CCTE_Mundy_HCI_Cortical_Synap_Neur_Matur_NeuronCount: CCTE's Synaptogenesis and Neurite Maturation Assay in rat cortical cells for Neuron Count, Mundy Lab (AID 2284242; active = hit-call score of the fitted dose curve at least 0.9, where 1 is the maximum;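 also: hits reduce neuron count versus DMSO baseline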)
Summary of the method: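 Neuron counts come from automated high-content imaging of Hoechst nuclei and MAP2/synaptophysin immunostaining at DIV 12, with loss of signal judged against DMSO. Cultures of rat cortical cells had glial growth arrested by AraC at DIV 5; chemical exposure began DIV 7.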

[15] = IUF_NPC2c_oligodendrocyte_migration_120hr: Leibniz Research Institute for Environmental Medicine (IUF) 120-hour Neural Progenitor Cell Migration Assay for Oligodendrocyte Migration (NPC2c) (AID 2284297);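 also: O4-positive oligodendrocyte migration distance divided by radial glia migration distance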
Summary of the method: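 Using fetal brain neural progenitor spheres differentiating in N2 medium at 37C, compounds were present for 120 h. Oligodendrocyte migration distance, normalized to radial glia migration, was measured from imaged O4 staining.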

[16] = IUF_NPC2a_radial_glia_migration_120hr: Leibniz Research Institute for Environmental Medicine (IUF) 120-hour Neural Progenitor Cell Migration Assay for Radial Glia Migration (NPC2a) (AID 2284298)
Summary of the method: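 Exposure of 0.3 mm primary hNPC spheres runs day 0 to 120 h with a half-volume medium change at day 3. Fixed cells get Hoechst staining; high-content analysis of nuclear positions yields radial glia migration distance per well, compared against DMSO controls.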

[17] = IUF_NPC2a_radial_glia_migration_72hr: Leibniz Research Institute for Environmental Medicine (IUF) 72-hour Neural Progenitor Cell Migration Assay for Radial Glia Migration (NPC2a) (AID 2284299)
Summary of the method: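 Radial glia migration (µm, sphere core edge to migration front, four directions averaged) from brightfield images at 72 h; hNPC spheres differentiating on PDL/laminin in N2 medium, compound exposure at 7 concentrations from plating.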

[18] = IUF_NPC2b_neuronal_migration_120hr: Leibniz Research Institute for Environmental Medicine (IUF) 120-hour Neural Progenitor Cell Migration Assay for Neuron Migration (NPC2b) (AID 2284300)
Summary of the method: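 Fetal human NPC spheres migrate on PDL/laminin during 120 h compound treatment; neuronal migration distance, glia-normalized, scored versus DMSO control.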

[19] = IUF_NPC3_neuronal_differentiation_120hr: Leibniz Research Institute for Environmental Medicine (IUF) 120-hour Neuronal Differentiation Assay (NPC3) (AID 2284301)
Summary of the method: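 hNPC spheres, PDL/laminin, DMEM/F12 3:1 + 1% N2, 37C, 5% CO2; 7 concentrations + solvent control, 5 d exposure, half-change day 3. Fix 120 h; TUBB3/Hoechst ICC, CNN neuron calling; % neurons vs nuclei, DMSO-normalized.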

[20] = IUF_NPC4_neurite_length_120hr: Leibniz Research Institute for Environmental Medicine (IUF) 120-hour Neuronal Morphology Assay for Neurite Length (NPC4) (AID 2284302)
Summary of the method: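 hNPC spheres (0.3 mm, fetal brain GW 16-19) on PDL/laminin, DMEM:F12 3:1 + 1% N2, 37C 5% CO2; 7 concs + solvent control, day 0-5, half medium change d3; fix 120 h, TUBB3 ICC, mean neurite length um vs DMSO.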

[21] = IUF_NPC5_oligodendrocyte_differentiation_120hr: Leibniz Research Institute for Environmental Medicine (IUF) 120-hour Oligodendrocyte Differentiation Assay (NPC5) (AID 2284304; active = hit-call score of the fitted dose curve at least 0.9, where 1 is the maximum;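 also: primary human fetal neural progenitor spheres plated to migrate and differentiate; share of O4-positive cells among Hoechst nuclei found by CNN image analysis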)
Summary of the method: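 After plating on poly-D-lysine/laminin, fetal-derived hNPC spheres differentiated for 120 h at 37C in compound-containing N2 medium, refreshed by half on day 3. O4 immunostaining over Hoechst nuclei in the migration zone gave oligodendrocyte percentage relative to DMSO.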

[22] = IUF_NPC4_neurite_area_120hr: Leibniz Research Institute for Environmental Medicine (IUF) 120-hour Neuronal Morphology Assay for Neurite Area (NPC4) (AID 2284305; active = hit-call score of the fitted dose curve at least 0.9, where 1 is the maximum)
Summary of the method: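 hNPC spheres on PDL/laminin, N2 medium, 37C/5% CO2; dosed day 0, half-medium refresh day 3; fixed 120 h; TUBB3/Hoechst ICC, high-content imaging; neurite area = mean pixels per neuron (nuclei excluded); DMSO baseline, max 0.1%.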

[23] = IUF_NPC2-5_cytotoxicity_72hr: Cytotoxicity Assessment at 72 hours in the Leibniz Research Institute for Environmental Medicine (IUF) Neural Progenitor Cell Migration and Differentiation Assay for Cytotoxicity (NPC2-5) (AID 2284306; active = hit-call score of the fitted dose curve at least 0.9, where 1 is the maximum;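 also: LDH release into supernatant measured by resorufin fluorescence marking membrane damage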)
Summary of the method: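 hNPC spheres (0.3 mm), PDL/laminin, DMEM/F12 3:1 + 1% N2; cpd from d0, 7 concs + SC, DMSO max 0.1%; half-medium refresh d3. Readout: supernatant LDH via resorufin fluorescence (RFU), 72 h; gain-of-signal fit.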

[24] = IUF_NPC2-5_cytotoxicity_120hr: Cytotoxicity Assessment at 120 hours in the Leibniz Research Institute for Environmental Medicine (IUF) Neural Progenitor Cell Migration and Differentiation Assay (NPC2-5) (AID 2284307; active = hit-call score of the fitted dose curve at least 0.9, where 1 is the maximum;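 also: LDH released into supernatant as membrane damage marker via resorufin fluorescence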)
Summary of the method: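 Membrane-integrity loss is quantified by LDH in supernatant after five days of exposure of migrating, differentiating human fetal NPC spheres; seven serially diluted concentrations are tested with DMSO kept at or below 0.1%.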

[25] = IUF_NPC2-5_cell_number_120hr: Cell Number Assessment at 120 hours in the Leibniz Research Institute for Environmental Medicine (IUF) Neural Progenitor Cell Migration and Differentiation Assay (NPC2-5) (AID 2284308);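 also: count of Hoechst-stained nuclei in migration zone around plated human neural progenitor spheres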
Summary of the method: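 Seven-point serial dilutions plus solvent control were applied to plated 0.3 mm hNPC spheres at differentiation start, with medium half-replaced at day 3. Nuclei positive for Hoechst in the migration zone were enumerated at 120 h.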

[26] = IUF_NPC2-5_viability_120hr: Viability Assessment at 120 hours in the Leibniz Research Institute for Environmental Medicine (IUF) Neural Progenitor Cell Migration and Differentiation Assay (NPC2-5) (AID 2284312)
Summary of the method: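 Human fetal neural progenitor spheres (0.3 mm) plated on poly-D-lysine/laminin in N2 differentiation medium, exposed 120 h with half-medium refresh at day 3. Viability by alamar blue resazurin fluorescence; 7 concentrations, DMSO max 0.1%.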

[27] = IUF_NPC1_cytotoxicity_72hr: Cytotoxicity Assessment at 72 hours in the Leibniz Research Institute for Environmental Medicine (IUF) Neural Progenitor Cell Proliferation Assay (NPC1) (AID 2284332; active = hit-call score of the fitted dose curve at least 0.9, where 1 is the maximum;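 also: rising LDH signal means more cytotoxicity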)
Summary of the method: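 Cytotoxicity by LDH membrane-integrity assay on medium supernatants, fluorescence via resazurin reduction, after 3-day single exposure of primary hNPC spheres at 37C, pH 7.2-7.6 with growth factors. Fitted upward against baseline.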

[28] = CCTE_Mundy_HCI_iCellGluta_NOG_NeuronCount: CCTE's Neurite Outgrowth Assay in iCellGluta cells for Neuron Count, Mundy Lab (AID 2284340; active = hit-call score of the fitted dose curve at least 0.9, where 1 is the maximum;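 also: cells fixed about 48 h after compound addition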)
Summary of the method: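 Neuron count read by automated high-content imaging of Hoechst 33342 and betaIII-tubulin/Alexa Fluor-488 labelling in human iPSC glutamatergic neurons. Activity fitted relative to DMSO.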

[29] = CCTE_Mundy_HCI_iCellGluta_NOG_NeuriteCount: CCTE's Neurite Outgrowth Assay in iCellGluta cells for Neurite Count, Mundy Lab (AID 2284342; active = hit-call score of the fitted dose curve at least 0.9, where 1 is the maximum;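 also: chemical exposure about 48 hours starting 2 hours after plating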)

Cc1c(O)cccc1C(=O)N[C@@H](CSc1ccccc1)[C@H](O)CN1C[C@H]2CCCC[C@H]2C[C@H]1C(=O)NC(C)(C)C
AC50 [1]: 33.8 µM (active)
AC50 [2]: 28.9 µM (active)
AC50 [3]: 4.56 µM (active)
AC50 [4]: 2.49 µM (active)
AC50 [5]: 3.11 µM (active)
AC50 [6]: 5.46 µM (active)
AC50 [7]: 6.41 µM (active)
AC50 [8]: 13.8 µM (active)
outcome [9]: inactive
AC50 [10]: 25 µM (active)
AC50 [11]: 15.4 µM (active)
AC50 [12]: 18.7 µM (active)
AC50 [13]: 11.1 µM (active)
AC50 [14]: 4.18 µM (active)
AC50 [15]: 12.7 µM (active)
AC50 [16]: 8.08 µM (active)
AC50 [17]: 13.4 µM (active)
AC50 [18]: 19.9 µM (active)
AC50 [19]: 7.87 µM (active)
AC50 [20]: 7.21 µM (active)
AC50 [21]: 0.596 µM (active)
AC50 [22]: 8.75 µM (active)
AC50 [23]: 14.5 µM (active)
AC50 [24]: 9.82 µM (active)
AC50 [25]: 8.12 µM (active)
AC50 [26]: 7.38 µM (active)
outcome [27]: inactive
AC50 [28]: 39.4 µM (active)
AC50 [29]: 37.4 µM (active)
